# Reference: article PMC8384837, “Expanding the binding specificity for RNA recognition by a PUF domain”
# Columns and labels:
# Assay in all cases: yeast three-hybrid, YBZ-1, SC-Leu-His + 0.5 mM 3-AT, 4 days
# Conditions in all cases: tags: N-Gal4 AD-HA kept; label: inside an RPR1-promoter hybrid RNA with tandem MS2 sites; ssRNA
# PUM1 PUF domain R8-VWP = PUM1 PUF domain R8-VWP (Homo sapiens, UniProt Q14671 828-1176, N1122V;Y1123W;Q1126P)
# How it was run: (§1)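 Matching RNA elements and Pumilio-1 PUF domain libraries, randomized at the three base-contacting residues of every repeat, were co-expressed from a centromeric plasmid in strain YBZ-1 (LexA–MS2 coat fusion, HIS3 reporter). The repeat regions were PCR-amplified and Illumina-sequenced from cells grown four days on SC-Leu (input) or SC-Leu-His + 0.5 mM 3-AT (selection). The interaction score is the log change in variant frequency from input to selection. It is computed in log2, with a pseudocount of 1 for absent variants.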
# PUM1 PUF domain R5-QMG = PUM1 PUF domain R5-QMG (Homo sapiens, UniProt Q14671 828-1176, C1007Q;R1008M;Q1011G)
# How it was run: as §1
# PUM1 PUF domain R4-TPG = PUM1 PUF domain R4-TPG (Homo sapiens, UniProt Q14671 828-1176, N971T;H972P;Q975G)
# Sequence of PUM1 PUF domain R4-TPG (Q14671 828-1176 N971T/H972P/Q975G): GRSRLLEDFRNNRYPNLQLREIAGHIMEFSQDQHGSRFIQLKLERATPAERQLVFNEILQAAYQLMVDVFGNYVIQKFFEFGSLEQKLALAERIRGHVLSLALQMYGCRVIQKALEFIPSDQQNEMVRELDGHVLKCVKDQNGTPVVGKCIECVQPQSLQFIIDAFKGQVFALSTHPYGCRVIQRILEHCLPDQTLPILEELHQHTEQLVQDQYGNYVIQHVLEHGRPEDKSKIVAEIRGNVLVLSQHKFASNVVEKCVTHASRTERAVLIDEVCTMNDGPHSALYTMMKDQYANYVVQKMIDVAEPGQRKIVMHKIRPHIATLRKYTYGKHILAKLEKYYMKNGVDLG
# How it was run: as §1
# PUM1 PUF domain R4-SPW = PUM1 PUF domain R4-SPW (Homo sapiens, UniProt Q14671 828-1176, N971S;H972P;Q975W)
# Sequence of PUM1 PUF domain R4-SPW (Q14671 828-1176 N971S/H972P/Q975W): as the sequence (Q14671 828-1176 N971T/H972P/Q975G) above, with T144S, G148W counted along it
# How it was run: as §1
sequence,measurement,setting,value
GGCUAGAACUAGUGGAUCCCCCGGCGCCCGGCGGCUCGAGCCCGGGUAAGCGUAAAUAGUCUGCAUGCCGCCGGGCGCCAUGCCUGCAGGUCGACUCUAGAAAACAUG,binding signal,PUM1 PUF domain R8-VWP,3.01 log2 enrichment (interaction score)
GGCUAGAACUAGUGGAUCCCCCGGCGCCCGGCGGCUCGAGCCCGGGUAAGUGUGAAUAGUCUGCAUGCCGCCGGGCGCCAUGCCUGCAGGUCGACUCUAGAAAACAUG,binding signal,PUM1 PUF domain R5-QMG,2.26 log2 enrichment (interaction score)
GGCUAGAACUAGUGGAUCCCCCGGCGCCCGGCGGCUCGAGCCCGGGUAAGUGUACAUAGUCUGCAUGCCGCCGGGCGCCAUGCCUGCAGGUCGACUCUAGAAAACAUG,binding signal,PUM1 PUF domain R4-TPG,3.87 log2 enrichment (interaction score)
same,binding signal,PUM1 PUF domain R4-SPW,0.34 log2 enrichment (interaction score)
